Molecules are shown by their SMILES. Out of some 96,000 compounds screened, about 1,200 (1.2%) were called active. Many of the other results were omitted from the sample, so actives are more common in it than they were. Unmarked numbers belong to inactive results. No stated cut-off is given here; in the data, active means activation fold above about 2; inactive means the rest.

The target in the experiment is Alkaline phosphatase, placental type (Homo sapiens) (UniProt P05187). Kind of experiment: activation of human placental alkaline phosphatase – biochemical, luminescence, HTS (AID 696). Conditions: purified PLAP enzyme, luminescent substrate read-out; at 20 µM; active compounds read high.
Alkaline phosphatase, placental type (Homo sapiens), sequence (P05187 whole entry, looked up): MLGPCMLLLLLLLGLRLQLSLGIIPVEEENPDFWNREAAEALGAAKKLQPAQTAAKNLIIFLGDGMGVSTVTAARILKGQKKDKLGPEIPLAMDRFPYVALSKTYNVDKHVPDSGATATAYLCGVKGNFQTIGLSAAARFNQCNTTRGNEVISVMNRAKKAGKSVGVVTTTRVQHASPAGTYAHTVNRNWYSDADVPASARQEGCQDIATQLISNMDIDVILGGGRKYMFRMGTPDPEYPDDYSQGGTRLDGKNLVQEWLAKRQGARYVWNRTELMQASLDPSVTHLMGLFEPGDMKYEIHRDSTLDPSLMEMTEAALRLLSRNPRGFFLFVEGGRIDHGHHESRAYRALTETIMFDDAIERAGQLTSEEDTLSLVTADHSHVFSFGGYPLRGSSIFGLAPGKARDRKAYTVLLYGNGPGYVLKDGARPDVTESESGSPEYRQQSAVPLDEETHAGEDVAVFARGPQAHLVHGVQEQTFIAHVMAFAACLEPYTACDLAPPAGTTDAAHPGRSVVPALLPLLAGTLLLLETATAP
Regarding `Nc1ccc(C(=O)N/N=C2/CN3CCC2CC3)cc1`, the activation fold is 0.9. As for `COc1cc(Cn2c(N)c(C(=O)NCc3ccco3)c3nc4ccccc4nc32)cc(OC)c1OC`, the activation fold is 2.1 (active). As for `CCOC(=O)c1c(N)n(CCN2CCOCC2)c2nc3ccccc3nc12`, the figure is 1.1; as for `CCOC(=O)c1c(N)n(Cc2ccccc2)c2nc3ccccc3nc12`, 0.9; as for `CCOc1ccc(C2SCC(=O)Nc3c2c(C)nn3C2CCOC(C)(C)C2)cc1` (stereo not given), 1.5.

Values taken from PubChem BioAssay AID696 (Sanford-Burnham Center for Chemical Genomics, 2007).
